Source: PubChem BioAssay AID1159580 (chemical genetic matrix, 2015)
Values joined by “and” are separate entries in the source; they are usually repeats but may differ in a detail not shown here. Equal values may be shown once. In all, about 5,500 compounds went through this assay and about 2,000 (36%) were called active. Not shown: some 18% with an inconclusive outcome. Rule as the data show it: active = normalized growth mostly below about 0.91 (no sharp cut-off); inconclusive = no clear call, values can overlap the other calls; inactive = mostly above about 0.92. The list shows a part of the results.

Experiment: chemical genetic growth profiling, strain panel (AID 1159580);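 also: tested at 20 µM; growth read once vehicle control cultures reached saturation at 30 °C; 1 = growth at the plate median or of vehicle wells; lower values mean less growth of the strain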
Conditions: S. cerevisiae deletion strains, growth OD

Measured: normalized growth

CCCCC(=O)O[C@]1(C(=O)CO)[C@@H](C)CC2C3CCC4=CC(=O)C=C[C@]4(C)[C@@]3(F)C(O)C[C@@]21C (stereo partly drawn)
inactive: locus YAL013W, strain DEP1, stronger effect = lower value 0.968 | locus YAL021C, strain ccr4, stronger effect = lower value 0.982 | locus YAL026C, strain drs2, stronger effect = lower value 1.01 | locus YAL030W, strain snc1, stronger effect = lower value 0.981 | locus YBL061C, strain skt5, stronger effect = lower value 0.978 | locus YBR009C, strain hhf1, stronger effect = lower value 0.99 | locus YBR021W, strain FUR4, stronger effect = lower value 0.986 | locus YBR023C, strain chs3, stronger effect = lower value 0.98 | locus YBR171W, strain sec66, stronger effect = lower value 0.941 | locus YBR229C, strain ROT2, stronger effect = lower value 0.99 | locus YBR231C, strain swc5, stronger effect = lower value 0.948 | locus YBR279W, strain paf1, stronger effect = lower value 0.991 | locus YCL011C, strain gbp2, stronger effect = lower value 0.99 | locus YCL016C, strain dcc1, stronger effect = lower value 1.01 | locus YCL029C, strain bik1, stronger effect = lower value 0.981 | locus YCL069W, strain vba3, stronger effect = lower value 0.989 | locus YCR088W, strain abp1, stronger effect = lower value 0.997 | locus YDL005C, strain med2, stronger effect = lower value 0.972 | locus YDL035C, strain GPR1, stronger effect = lower value 1.03 | locus YDL040C, strain nat1, stronger effect = lower value 0.975 | locus YDL074C, strain BRE1, stronger effect = lower value 0.979 | locus YDL101C, strain DUN1, stronger effect = lower value 0.961 | locus YDL134C, strain PPH21, stronger effect = lower value 1 | locus YDL185W, strain tfp1, stronger effect = lower value 0.97 | locus YDL192W, strain arf1, stronger effect = lower value 0.978 | locus YDR001C, strain nth1, stronger effect = lower value 0.986 | locus YDR069C, strain doa4, stronger effect = lower value 0.968 | locus YDR101C, strain arx1, stronger effect = lower value 0.998 | locus YDR137W, strain rgp1, stronger effect = lower value 0.979 | locus YDR159W, strain sac3, stronger effect = lower value 0.974 | locus YDR162C, strain NBP2, stronger effect = lower value 1.01 | locus YDR195W, strain ref2 0.963 | locus YDR297W, strain sur2, stronger effect = lower value 0.975 | locus YDR318W, strain mcm21, stronger effect = lower value 0.996 | locus YDR334W, strain swr1, stronger effect = lower value 0.988 | locus YDR335W, strain msn5, stronger effect = lower value 0.977 | locus YDR388W, stronger effect = lower value 0.982 | locus YDR392W, strain spt3, stronger effect = lower value 1.07 | locus YDR502C, strain sam2, stronger effect = lower value 0.988 | locus YEL003W, strain gim4, stronger effect = lower value 0.987 | locus YEL037C, strain rad23, stronger effect = lower value 0.991 | locus YEL061C, strain CIN8 (second series), stronger effect = lower value 0.991 | locus YEL061C, strain CIN8, stronger effect = lower value 0.995 | locus YER015W, strain faa2, stronger effect = lower value 0.979 | locus YER016W, strain bim1, stronger effect = lower value 1.02 | locus YER110C, stronger effect = lower value 0.982 | locus YER111C, strain swi4, stronger effect = lower value 0.968 | locus YER155C, strain BEM2 (second series), stronger effect = lower value 0.981 | locus YER155C, strain BEM2, stronger effect = lower value 1.01 | locus YER167W, strain BCK2, stronger effect = lower value 1.01 | locus YFR010W, strain ubp6, stronger effect = lower value 0.95 | locus YGL078C, strain dbp3, stronger effect = lower value 0.99 | locus YGL086W, strain mad1, stronger effect = lower value 0.982 | locus YGL167C, strain pmr1, stronger effect = lower value 0.959 | locus YGL173C, strain kem1, stronger effect = lower value 0.96 | locus YGL227W, strain vid30, stronger effect = lower value 0.97 | locus YGL240W, strain doc1, stronger effect = lower value 0.945 | locus YGL248W, strain PDE1, stronger effect = lower value 0.962 | locus YGL253W, strain hxk2, stronger effect = lower value 0.985 | locus YGR078C, strain PAC10, stronger effect = lower value 0.969 | locus YGR135W, strain pre9, stronger effect = lower value 0.977 | locus YGR252W, strain gcn5, stronger effect = lower value 1.02 | locus YHR013C, strain ard1, stronger effect = lower value 0.996 | locus YHR027C, strain rpn1, stronger effect = lower value 0.986 | locus YHR030C, strain SLT2, stronger effect = lower value 0.991 and 0.976 | locus YHR079C, strain IRE1 (second series), stronger effect = lower value 1 | locus YHR079C, strain IRE1, stronger effect = lower value 0.977 | locus YHR094C, strain hxt1, stronger effect = lower value 0.983 | locus YHR129C, strain ARP1, stronger effect = lower value 0.983 | locus YHR142W, strain chs7, stronger effect = lower value 0.943 | locus YHR200W, strain rpn10, stronger effect = lower value 0.992 | locus YIL066C, strain RNR3, stronger effect = lower value 1.01 | locus YIL073C, strain SPO22, stronger effect = lower value 1.01 | locus YIL125W, strain kgd1, stronger effect = lower value 0.97 | locus YIR030C, strain dcg1, stronger effect = lower value 0.992 | locus YJL092W, strain hpr5, stronger effect = lower value 0.976 | locus YJL095W, strain BCK1 (second series), stronger effect = lower value 0.982 | locus YJL095W, strain BCK1, stronger effect = lower value 0.888 and 0.991 | locus YJL115W, strain asf1, stronger effect = lower value 0.965 | locus YJL129C, strain trk1, stronger effect = lower value 0.943 | locus YJL134W, strain LCB3, stronger effect = lower value 0.994 | locus YJL154C, strain vps35, stronger effect = lower value 0.972 | locus YJL164C, strain tpk1, stronger effect = lower value 0.988 | locus YJL166W, strain qcr8, stronger effect = lower value 0.941 | locus YJL168C, strain set2, stronger effect = lower value 0.983 | locus YJL187C, strain SWE1 (second series), stronger effect = lower value 0.933 | locus YJR043C, strain POL32, stronger effect = lower value 1.03 | locus YJR066W, strain TOR1, stronger effect = lower value 0.958
